# A selection: hits, their analogues and other compounds. The true share with any hit is near 19%.
# LASV entry inh = inhibitors of Lassa virus binding or cell entry; Lassa virus pseudotype entry inhibition, cell reporter; Potency, µM (doses to about 37.9 µM), for the others: top-dose activity change, negative = inhibition, most hits filed as inhibitors; 300,000 compounds, 1.2% hits; calls by dose curve; tested in HEK293 cells; also: potency is read from the fitted curve at half-maximal effect; % is scaled to controls: 0 for no effect and ±100 for the full control effect; nearly all actives have a fitted effect of over 50% in size
# Shiga toxin inh = Shiga toxin inhibition; AID 2315; 290,000 compounds, 9.2% hits; Vero cells, Shiga toxin protein synthesis inhibition reporter; inhibition, % at 38.7 µM; in the data active = inhibition mostly above about 28%, no sharp cut-off; inactive = mostly below about 43%; also: 0% is about no effect
# Pf growth 96h = P. falciparum growth inhibition at 96 hour, primary screen for plastid delayed-death inhibitors | P. falciparum luciferase reporter growth, 96 h | Potency, µM (titrated, usually from 28.7 µM), inactives show top-dose activity change, negative = inhibition, most hits filed as inhibitors | 320,000 compounds, 6.9% hits | AID 504834; also: potency is read from the fitted curve at half-maximal effect; % is scaled to controls: 0 for no effect and ±100 for the full control effect
#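 Two-generation exposure (96 h) targets delayed-death phenotype. Reporter parasites carrying integrated firefly luciferase, in red cells at 2% hematocrit and 0.05% parasitemia final, kept at 37 C, 5% CO2; luminescence loss indicates inhibition.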
# Pf growth 48h = P. falciparum growth inhibition at 48 hours (one generation); AID 504832; 310,000 compounds, 5.9% hits; P. falciparum luciferase growth in erythrocytes, 48 h; Potency, µM (series often up to 28.7 µM), without a hit: top-dose activity change, negative = inhibition, actives largely listed as inhibitors; also: potency is read from the fitted curve at half-maximal effect; % is scaled to controls: 0 for no effect and ±100 for the full control effect
#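 Luciferase-expressing parasites in RBCs, 2% Hct / 0.1% parasitemia final; RPMI 1640 + 0.5% Albumax; 37 C, 5% CO2, one generation; luminescence read-out, lower signal = inhibition.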
# CHX counter = affects cycloheximide protein synthesis inhibition readout, counter-screen | max response, % | cell reporter, cycloheximide protein synthesis inhibition counterscreen | 300,000 compounds, 12% hits; in the data active = max response mostly above about 13%, no sharp cut-off; inactive = mostly below about 14%; also: read at 38.3 µM for the half of the compounds with a filed dose; 0% is about no effect
# Marburg entry inh = blocks Marburg virus binding to or entry into cells; AID 540276; 300,000 compounds, 1.8% hits; Potency, µM (top dose mostly 37.8 µM), without a hit: at the highest dose activity change, negative = inhibition, usual class: inhibitors; Marburg virus pseudotyped entry inhibition, cell reporter; calls by dose curve; tested in HEK293 cells; also: potency is read from the fitted curve at half-maximal effect; % is scaled to controls: 0 for no effect and ±100 for the full control effect
# * marks the source's active call; other numbers are inactive results; i = inactive; ? = inconclusive; nt = no result shown; + = active, no number; [ ] = dose if it differs, or a comment. Unless noted, calls follow the shape of the dose curve; as a rule, active = well fitted inhibition curve with a large enough effect; inconclusive = small, poorly fitted or top-dose-only effect, or another doubt; inactive = no such curve, though single readings can be large or run the other way.
SMILES,LASV entry inh,Shiga toxin inh,Pf growth 96h,Pf growth 48h,CHX counter,Marburg entry inh
COC(=O)Cc1c[nH]c2cccc(OCC(O)CN(Cc3ccc([N+](=O)[O-])cc3)C(C)(C)C)c12 (configuration not stated),?,23,3.3µM*,9.3µM*,4,?
COc1ccc(-n2c(SCC(=O)N3CCOCC3)nc(O)cc2=O)cc1,3%,-15,5.9µM*,13%,6,10%
COc1cc(SC)ccc1C(=O)NCCOc1ccc(Cl)cc1,0%,-9,0%,?,-3,-2%
Cc1ccc(-n2nc3cc(C)c(NC(=S)NC(=O)/C=C/c4ccco4)cc3n2)cc1,?,+,-18%,117%,70*,?
COc1ccc(OC)c(/C=N/NC(=O)C(=O)NCc2cccnc2)c1,-1%,-7,23%,0%,6,15%
Cc1[nH]c2ccccc2c1C(=O)COC(=O)c1ccc([N+](=O)[O-])s1,nt,-13,?,?,-5,nt
CC(NC(=O)c1ccc(N)cc1)c1ccccc1 (configuration not stated),-2%[46.1 µM],16,-5%,9%,5,15%[46.1 µM]
CN(Cc1ccccc1)S(=O)(=O)c1ccc(NS(C)(=O)=O)cc1,18%,-2,nt,-2%,-1,?
COc1ccc(-c2noc(CCC(=O)NCCc3ccccc3)n2)cc1,-9%,45,-6%,0%[0.00184 µM],25*,?
CCCCCCCCCCCC(=O)NC(C(=O)OCC)C(O)c1cccc([N+](=O)[O-])c1 (configuration not stated),?,1,?,?,-3,11µM*
CCN(CC)CCN(C(=O)c1ccc(S(=O)(=O)N(C)C2CCCCC2)cc1)c1nc2c(C)cccc2s1,?,-4,?,?,8,?
CC(=O)c1ccc(-n2c(CCC(=O)O)ccc2-c2ccccc2)cc1,nt,-3,9%,0%,-6,nt
COC(=O)c1c(C)[nH]c(C(=O)OCC(=O)N2c3ccccc3NC(=O)C2(C)C)c1C,-1%,14,-44%,-27%,-2,?
Cc1cc(C(=O)Nc2ccc3c(c2)OCO3)no1,nt,10,24%,?,8,nt
O=C(O)COc1ccccc1C(Nc1ccccn1)c1cc(Cl)c2cccnc2c1O (configuration not stated),-4%,-3,-5%,3%,-2,14%
COC(=O)COc1cccc(NC(=O)c2cccc(C)c2)c1,10%[46.1 µM],20,10µM*,10%,17*,0%[46.1 µM]
CCCCC[n+]1ccn(C2=C([O-])c3ccccc3C(=O)/C2=N\S(=O)(=O)c2ccc(Br)cc2)c1,nt,-6,?,1.9µM*,-1,nt
Clc1ccc2nc(-c3ccc(Br)o3)c(Nc3ccc4c(c3)OCCO4)n2c1,26%[46.1 µM],nt,nt,nt,nt,13%[46.1 µM]
O=C(NC(=S)NNS(=O)(=O)c1ccccc1)c1ccc([N+](=O)[O-])cc1,3%,-17,?,-9%,-2,-19%
CC#CCCCC(=O)Nc1cccc(C(=O)O)c1,20%,82*,10µM*,143%,25*,4%
O=C(Cn1nnc(-c2ccccc2NC(=O)c2ccccc2)n1)Nc1ccc2c(c1)OCCO2,-6%,6,?,?,-1,-7%
COc1ccc(CN(CCN(C)C)Cc2ccccc2)c(OC)c1,-4%,-40,nt,13µM*,-4,?
COc1ccc(Oc2nc(-c3ccccn3)nc3ccccc23)cc1,?,56*,0.37µM*,1.7µM*,48*,?
CC1(C)CC(NC(=O)COc2ccc([N+](=O)[O-])cc2)CC(C)(C)N1,4%[46.1 µM],-6,33%,2%,-3,-18%[46.1 µM]
COc1ccc(-n2ncc3c(NCCC4=CCCCC4)ncnc32)cc1,5%[46.1 µM],nt,nt,nt,nt,nt
SMILES,LASV entry inh,Shiga toxin inh,Pf growth 96h,Pf growth 48h,CHX counter,Marburg entry inh
C/C(=N\NC(=O)c1cc(-c2cccs2)nc2ccccc12)c1ccccn1,6.5µM*,-3,?,?,8,4.6µM*
CCN(CC)c1ccc(/C=c2\sc3nc4ccccc4n3c2=O)c(O)c1,15%[46.1 µM],38*,10µM*,8.3µM*,19,?
Oc1ccc(C[C@H]2CNCCN2CCCCC2CCCCC2)cc1,nt,nt,?,8.3µM*,nt,nt
Cc1ccc(CNC(=O)[C@H](C)[C@H]2C[C@]2(C)[C@H](NC(=O)OCc2ccccc2)c2ccccc2)o1,-20%,19,?,?,10,10µM*
COc1cc(OC)cc(C(=O)NC(=S)Nc2ccc(NC(=O)c3ccco3)cc2)c1,-5%,1,20%,9%,-1,?
COc1ccc(-c2nc(N)nc(C)c2-c2ccc(Cl)cc2)c(O)c1,nt,-1,?,?,-2,nt
COc1ccccc1CNC(=O)c1cccnc1,21%,32,12µM*,-1%,-3,-1%
CNC(=O)/C=C/c1cccc(C(F)(F)F)c1,9%,-15,56%,16%,1,-2%
COc1cccc(/C=N/n2nnnc2N)c1O,25%,59*,34%,25%,21*,3%[46.1 µM]
O=C(COc1ccc(Cl)cc1Cl)N/N=C/c1cccnc1,-13%[46.1 µM],-7,5%,?,-4,?
O=C(OCC(=O)N(C1CCCCC1)C1CCCCC1)c1ccc(O)cc1,15%[46.1 µM],-4,?,8.3µM*,-1,4%[46.1 µM]
CCCCC[C@H](O)/C=C/[C@H]1C=CC(=O)[C@@H]1C/C=C\CCCC(=O)O,?,-5,4%,-4%,-2,-3%
Cc1ccc(NC(=O)CNC(=O)c2ccco2)cc1,16%,48*,-9%,97%,33*,14%
CCC(=O)Nc1ccc2c(c1)ncn2-c1ccc(C)cc1,-30%,96*,?,139%,36*,-22%
O=C(CCNS(=O)(=O)c1c(Cl)cccc1Cl)OCC(=O)c1ccccc1F,8%,+,67%,6%,11,?
COc1ccccc1N1CCN(Cc2cc(Br)c(O)c3ncccc23)CC1,nt,-14,?,nt,-5,5%
Cc1cccc(S(=O)(=O)NCCNS(=O)(=O)c2cccc(C)c2)c1,19%,17,-14%,4%,-5,-37%
CC1SCC(=NOCc2c(Cl)cccc2Cl)CS1 (configuration not stated),10%[46.1 µM],62*,-6%,18%,12,-8%[46.1 µM]
Brc1cccc(CN2CCCCCC2)c1,nt,-8,-17%,9%,-1,nt
COc1cccc(N2CCN(CC(=O)Nc3ccc(S(=O)(=O)N4CCCCCC4)cc3)CC2)c1,?,nt,?,12µM*,nt,?
COc1ccc(C(NC(=O)/C=C/c2ccco2)c2ccc(OC)cc2)cc1,?,1,2.3µM*,10µM*,7,?
COc1ccc(CNC(=O)c2cc3ccccc3oc2=O)cc1,nt,3,151%,30%,-2,nt
COc1ccc(-c2cc(CCCC(=O)NCc3ccccn3)no2)cc1,nt,21,?,nt,34*,nt
Cc1onc(C(=O)N2CCC(Cc3ccccc3)CC2)c1[N+](=O)[O-],nt,-7,?,?,-4,nt
